Measurements published in PubChem BioAssay (Tox21).
Results filed as inconclusive are left out. Calls of active or inactive are those of the source. Unless noted, calls follow the shape of the full dose curve.

Key:
[1] = biological target: Gonadotropin-releasing hormone receptor (Homo sapiens) (UniProt P30968); test: Human gonadotropin-releasing hormone receptor (GnRHR) small molecule agonists, calcium flux assay in GnRHR-HEK293 cells (AID 1920063); also: nearly all actives have a fitted effect of over 35% in size
Method in brief: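 Tox21-format agonist screen using human GnRHR-expressing HEK293 cells and a fluorescent calcium dye; kinetic 3-min fluorescence reading after compound addition, 15-point concentration series run in triplicate.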

[2] = G protein-coupled receptor (GPCR) small molecule agonists, calcium flux assay: HEK293 wild type cell line counter screen (AID 1920065)
Method in brief: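 In this agonist-mode screen, ATP is the positive control and DMSO the vehicle. Cells grow 18 h before a 1 h dye incubation at 37 C; signal is taken at Ex/Em 480/540 over 3 min.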

[3] = p53 small molecule agonists, cell-based qHTS assay with human liver microsomes (AID 1963577);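 also: p53 response element beta-lactamase reporter cells with liver microsomes plus NADPH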
Method in brief: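 Metabolically competent format: test substances, human liver microsomes and NADPH (both 0.5 mg/mL final) incubated with p53RE-bla cells 16 h at 37 C. Beta-lactamase reporter signal then quantified by fluorescence.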

[4] = p53 small molecule agonists, cell-based qHTS assay with rat liver microsomes (AID 1963578)
Method in brief: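 Each plate received p53RE-bla cells, then compound, then rat liver microsomes and NADPH (both 0.5 mg/mL final). Plates were held 16 h at 37 C, and beta-lactamase activity was detected with LiveBLAzer over 2 h.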

[5] = p53 small molecule agonists, cell-based qHTS assay with human liver microsomes: qHTS cell viability counter screen (AID 1963579); also: nearly all actives have a fitted effect of over 45% in size
Method in brief: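 Tox21 library compounds, delivered from DMSO stocks, were tested on p53RE-bla cells together with 0.5 mg/mL human liver microsomes and 0.5 mg/mL NADPH (final) over 16 h at 37 C; CellTiter-Glo luminescence served as the cytotoxicity measure.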

[6] = p53 small molecule agonists, cell-based qHTS assay with rat liver microsomes: qHTS cell viability counter screen (AID 1963580); also: nearly all actives have a fitted effect of over 45% in size
Method in brief: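 HCT-116 p53RE-bla, 4,000 cells/well, 5 h pre-incubation; cpd + rat liver microsomes 0.5 mg/mL + NADPH 0.5 mg/mL (final); 16 h, 37 C; CellTiter-Glo, 30 min RT; luminescence.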

[7] = p53 small molecule agonists, cell-based qHTS assay: qHTS cell viability counter screen (AID 1963581); also: nearly all actives have a fitted effect of over 45% in size
Method in brief: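 Compounds are pinned onto HCT-116 p53RE-bla cells and left 16 h at 37 C. Following the reporter FRET read, ATP is quantified by CellTiter-Glo luminescence after 30 min at room temperature.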

[8] = biological target: 5-hydroxytryptamine receptor 2A (Homo sapiens) (UniProt P28223); test: 5-hydroxytryptamine receptor 2A (HTR2A) small molecule antagonists, cell-based qHTS assay (AID 1963586); also: nearly all actives have a fitted effect of over 45% in size
Method in brief: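 Antagonist-mode intracellular calcium assay: DOI (4 nM) added after 5 min compound pre-incubation at room temperature to dye-loaded HTR2A-CHO cells. Fluorescence followed for 3 min, sampled every second.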

[9] = biological target: 5-hydroxytryptamine receptor 2A (Homo sapiens) (UniProt P28223); test: 5-hydroxytryptamine receptor 2A (HTR2A) small molecule agonists, cell-based qHTS assay (AID 1963587); also: nearly all actives have a fitted effect of over 30% in size
Method in brief: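 Kinetic calcium-flux fluorescence (2 min, 1 sec intervals) after compound addition in agonist mode. HTR2A-CHO cells were cultured 18 h, then dye-loaded 1 h at 37 C.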

[10] = biological target: Muscarinic acetylcholine receptor M1 (Homo sapiens) (UniProt P11229); test: Cholinergic receptor muscarinic 1 (CHRM1) small molecule agonists, cell-based qHTS assay (AID 1963589); also: nearly all actives have a fitted effect of over 35% in size
Method in brief: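 Stable CHRM1-CHO cells (human receptor) were incubated 18 h, dye-loaded for 1 h at 37 C and exposed to test compounds for agonist activity, with calcium-dependent fluorescence followed kinetically.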

[11] = biological target: Beta-2 adrenergic receptor (Homo sapiens) (UniProt P07550); test: Adrenergic beta2 receptor (ADRB2) small molecule antagonists, cell-based qHTS assay (AID 1963592); also: series mostly up to about 92 µM; nearly all actives have a fitted effect of over 50% in size
Method in brief: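 Cells (CHO, stable ADRB2 overexpression) incubated 18-20hr at 37C; compounds added from DMSO; agonist mix (1nM isoproterenol, 100uM IBMX, 25uM Ro-20-1724) added; 0.5hr RT; d2-cAMP and anti-cAMP-cryptate added; 1hr RT; 665/615 nm read.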

[12] = biological target: D(2) dopamine receptor (Homo sapiens) (UniProt P14416); test: Dopamine D2 receptor (DRD2) small molecule agonists, cell-based qHTS assay (AID 1963594); also: nearly all actives have a fitted effect of over 35% in size
Method in brief: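 cAMP accumulation in DRD2-HEK293 cells measured by HTRF after 1 h detection; compounds added 10 min before NKH477 (200nM […]) forskolin-analogue stimulation, 30 min at room temperature, with Ro20-1724 present at 0.1 mM final.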

[13] = biological target: D(2) dopamine receptor (Homo sapiens) (UniProt P14416); test: Dopamine D2 receptor (DRD2) small molecule antagonists, cell-based qHTS assay (AID 1963595; active = well fitted inhibition curve with a large enough effect in the signal ratio in the repeat runs, with a control signal flat; the % refers to the signal ratio)
Method in brief: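 Stable D2 receptor HEK293 line, 24 h after seeding. Compound preincubated 10 min, then quinpirole (12 nM) with forskolin analogue NKH477 (200 nM), 30 min, room temperature. Detection by time-resolved FRET of cAMP.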

[14] = p53 small molecule agonists, cell-based qHTS assay (AID 1963582; active = well fitted activation curve with a large enough effect in the signal ratio in the repeat runs, not every such curve was filed as active; the % refers to the signal ratio)
Method in brief: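 Agonist activity was scored from beta-lactamase FRET fluorescence in p53RE-bla cells treated 16 h at 37 C with compounds in DMSO, substrate incubation being 2 h at room temperature.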

[15] = biological target: Muscarinic acetylcholine receptor M1 (Homo sapiens) (UniProt P11229); test: Cholinergic receptor muscarinic 1 (CHRM1) small molecule antagonists, cell-based qHTS assay (AID 1963588); also: nearly all actives have a fitted effect of over 40% in size
Method in brief: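 CHRM1-CHO calcium-flux assay, antagonist mode. Cells were seeded 18 h, dye-loaded 1 h at 37 C and given compound for 5 min at RT, then acetylcholine was added at 50nM. FDSS fluorescence was read 3 min; 15 concentrations, three runs.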

[16] = biological target: KiSS-1 receptor (Homo sapiens) (UniProt Q969F8); test: Human kisspeptin (KISS1R) small molecule agonists, calcium flux assay in KISS1R-HEK293 cells (AID 1920064; active = well fitted activation curve with a large enough effect in the repeat runs)
Method in brief: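 Intracellular calcium mobilization in KISS1R-HEK293 cells was recorded by fluorescence (Ex/Em 480/540) for 3 min following compound addition to cells pre-loaded 1 h with calcium dye.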

[17] = cAMP Responsive Elements (CRE) small molecule agonists, cell-based qHTS assay (AID 1963590)
Method in brief: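 FRET-based beta-lactamase readout (LiveBLAzer B/G, 2 h RT) quantified CRE activation in HEK 293T CRE-bla cells after 3 h treatment with DMSO-dissolved compounds.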

[18] = cAMP Responsive Elements (CRE) small molecule antagonists, cell-based qHTS assay (AID 1963591; active = well fitted inhibition curve with a large enough effect in the signal ratio in the repeat runs, not every such curve was filed as active; the % refers to the signal ratio)
Method in brief: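 qHTS in CRE-bla HEK 293T cells: compound in DMSO, then 0.25 uM NKH477 (final), 3 h at 37 °C/5% CO2; beta-lactamase FRET read-out after 2 h substrate incubation.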

[19] = biological target: Beta-2 adrenergic receptor (Homo sapiens) (UniProt P07550); test: Adrenergic beta2 receptor (ADRB2) small molecule agonists, cell-based qHTS assay (AID 1963593);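 also: CHO cells stably overexpressing human ADRB2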
Method in brief: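 CHO cells stably over-expressing ADRB2 were plated overnight at 37C, then dosed with compounds plus a stimulation mix containing 100uM IBMX and 25uM Ro-20-1724 for 0.5hr at room temperature. cAMP was measured by HTRF competition, 1hr.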

[20] = Nuclear factor erythroid 2-related factor 2/antioxidant responsive element (Nrf2/ARE) small molecule agonists: luciferase reporter gene qHTS assay in human keratinocytes (AID 1919969); also: nearly all actives have a fitted effect of over 35% in size

Measured: Potency

Sequence of D(2) dopamine receptor (Homo sapiens) (P14416 whole entry, looked up): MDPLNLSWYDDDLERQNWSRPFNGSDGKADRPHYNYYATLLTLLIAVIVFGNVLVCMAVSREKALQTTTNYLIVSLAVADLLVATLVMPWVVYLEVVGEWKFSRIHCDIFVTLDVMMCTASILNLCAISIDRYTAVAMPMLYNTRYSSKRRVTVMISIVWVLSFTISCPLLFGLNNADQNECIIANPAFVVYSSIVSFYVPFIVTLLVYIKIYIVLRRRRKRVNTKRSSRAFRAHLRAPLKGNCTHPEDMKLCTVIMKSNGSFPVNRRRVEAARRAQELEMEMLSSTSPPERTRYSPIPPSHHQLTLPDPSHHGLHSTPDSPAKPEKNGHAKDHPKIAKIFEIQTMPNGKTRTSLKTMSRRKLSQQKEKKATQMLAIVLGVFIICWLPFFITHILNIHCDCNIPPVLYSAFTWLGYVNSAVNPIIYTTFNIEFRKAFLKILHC
Sequence of Beta-2 adrenergic receptor (Homo sapiens) (P07550 whole entry, looked up): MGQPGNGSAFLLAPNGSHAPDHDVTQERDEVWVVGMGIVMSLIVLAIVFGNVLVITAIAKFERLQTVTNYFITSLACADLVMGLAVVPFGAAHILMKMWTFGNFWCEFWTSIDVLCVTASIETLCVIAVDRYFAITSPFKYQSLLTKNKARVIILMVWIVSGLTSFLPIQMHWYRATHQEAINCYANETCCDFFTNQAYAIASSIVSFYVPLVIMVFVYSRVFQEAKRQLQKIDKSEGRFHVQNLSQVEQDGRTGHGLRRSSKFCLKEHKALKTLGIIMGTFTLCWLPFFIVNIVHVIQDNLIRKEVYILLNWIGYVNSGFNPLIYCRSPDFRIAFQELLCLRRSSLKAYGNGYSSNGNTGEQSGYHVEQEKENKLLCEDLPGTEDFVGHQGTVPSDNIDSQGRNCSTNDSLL
Sequence of Gonadotropin-releasing hormone receptor (Homo sapiens) (P30968 whole entry, looked up): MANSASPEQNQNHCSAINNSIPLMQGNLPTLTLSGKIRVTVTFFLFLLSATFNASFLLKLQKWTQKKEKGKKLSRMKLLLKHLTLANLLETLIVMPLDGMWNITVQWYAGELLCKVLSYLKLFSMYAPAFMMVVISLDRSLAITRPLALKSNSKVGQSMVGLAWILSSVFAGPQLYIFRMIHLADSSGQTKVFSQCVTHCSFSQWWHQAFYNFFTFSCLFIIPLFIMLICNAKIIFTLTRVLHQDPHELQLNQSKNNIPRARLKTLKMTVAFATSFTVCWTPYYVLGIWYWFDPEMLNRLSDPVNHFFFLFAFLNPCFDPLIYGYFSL
Sequence of 5-hydroxytryptamine receptor 2A (Homo sapiens) (P28223 whole entry, looked up): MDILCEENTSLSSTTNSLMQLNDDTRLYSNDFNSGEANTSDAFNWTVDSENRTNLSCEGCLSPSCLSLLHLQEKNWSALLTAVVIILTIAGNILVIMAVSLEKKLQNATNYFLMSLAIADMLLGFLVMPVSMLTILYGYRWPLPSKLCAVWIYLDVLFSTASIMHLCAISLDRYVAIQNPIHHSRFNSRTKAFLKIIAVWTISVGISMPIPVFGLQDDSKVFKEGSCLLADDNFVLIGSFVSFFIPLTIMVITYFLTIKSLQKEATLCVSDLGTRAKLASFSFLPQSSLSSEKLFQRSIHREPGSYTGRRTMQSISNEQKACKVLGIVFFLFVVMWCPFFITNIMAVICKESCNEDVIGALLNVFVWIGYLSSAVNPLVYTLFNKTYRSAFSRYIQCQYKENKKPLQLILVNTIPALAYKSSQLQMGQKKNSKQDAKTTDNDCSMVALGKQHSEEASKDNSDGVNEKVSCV
Sequence of KiSS-1 receptor (Homo sapiens) (Q969F8 whole entry, looked up): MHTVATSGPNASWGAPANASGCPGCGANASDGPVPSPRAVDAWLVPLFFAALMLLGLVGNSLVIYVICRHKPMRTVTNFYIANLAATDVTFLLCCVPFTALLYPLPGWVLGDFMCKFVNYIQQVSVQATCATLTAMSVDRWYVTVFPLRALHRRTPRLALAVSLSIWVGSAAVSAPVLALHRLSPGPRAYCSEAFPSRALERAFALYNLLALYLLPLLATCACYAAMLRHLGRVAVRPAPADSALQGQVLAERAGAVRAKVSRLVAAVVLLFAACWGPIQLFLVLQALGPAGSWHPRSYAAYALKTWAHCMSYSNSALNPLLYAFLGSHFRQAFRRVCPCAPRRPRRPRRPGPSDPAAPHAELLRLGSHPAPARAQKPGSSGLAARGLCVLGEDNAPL
Sequence of Muscarinic acetylcholine receptor M1 (Homo sapiens) (P11229 whole entry, looked up): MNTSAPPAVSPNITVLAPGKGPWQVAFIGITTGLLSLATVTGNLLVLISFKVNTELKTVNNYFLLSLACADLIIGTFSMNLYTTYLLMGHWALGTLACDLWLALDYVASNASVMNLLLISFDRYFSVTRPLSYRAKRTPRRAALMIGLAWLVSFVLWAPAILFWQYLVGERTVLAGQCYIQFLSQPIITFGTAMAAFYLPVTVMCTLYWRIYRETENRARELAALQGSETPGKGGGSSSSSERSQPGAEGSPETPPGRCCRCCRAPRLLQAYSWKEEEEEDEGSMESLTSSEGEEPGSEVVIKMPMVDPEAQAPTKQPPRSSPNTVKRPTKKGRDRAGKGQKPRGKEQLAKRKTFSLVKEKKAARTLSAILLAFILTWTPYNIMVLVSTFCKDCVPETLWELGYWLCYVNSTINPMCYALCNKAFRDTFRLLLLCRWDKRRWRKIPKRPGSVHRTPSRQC

Clc1nc(C(Cl)(Cl)Cl)c(Cl)c(Cl)c1Cl
not listed: [14] | [15] | [16] | [17] | [18] | [19] | [20]
inactive: all other assays above

Cc1ccc(C(=O)c2ccccc2)cc1
not listed: [16] | [17] | [18] | [19] | [20]
inactive: all other assays above

COC(=O)/C=C\C(=O)O
not listed: [3] | [19] | [20]
inactive: all other assays above

CCCCC(CC)COC(=O)COc1ccc(Cl)cc1C (centres undefined)
not listed: [7] | [16] | [19] | [20]
inactive: all other assays above

CCCCCCOC(=O)C(C)C
not listed: [1] | [9] | [10] | [18] | [20]
inactive: all other assays above

COC(=O)[C@H]1[C@H]2C[C@@H]3c4[nH]c5cc(OC)ccc5c4CCN3C[C@H]2C[C@@H](OC(=O)COc2ccc(OC)cc2)[C@@H]1OC
not listed: [11] | [12] | [13] | [18] | [19]
inactive: all other assays above

Cc1cc(O)ccc1N
not listed: [5] | [7] | [12] | [13] | [14] | [16] | [17] | [20]
inactive: all other assays above

Cc1ccc(O)cn1
not listed: [2] | [5] | [19] | [20]
inactive: all other assays above
